Legend:
Details in all cases: concentration: 1 μM, replicates: in singlicate; n = 1
[1] = system: PRKCI
[2] = system: PRKCQ
[3] = system: PRKD1
[4] = system: PRKD2
[5] = system: PRKD3
[6] = system: PRKG1
[7] = system: PRKG2
[8] = system: T1, PRKR
T1 construct: gene EIF2AK2

[9] = system: PRKX
[10] = system: PRP4
[11] = system: T2, PYK2
T2 construct: gene PTK2B

[12] = system: QSK
[13] = system: RAF1
[14] = system: RET
[15] = system: RIOK1
[16] = system: RIOK2
[17] = system: RIOK3
[18] = system: RIPK1
[19] = system: RIPK2
[20] = system: RIPK4
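Note: KINOMEscan kinase panel screen.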

SMILES	%Inh [1]	%Inh [2]	%Inh [3]	%Inh [4]	%Inh [5]	%Inh [6]	%Inh [7]	%Inh [8]	%Inh [9]	%Inh [10]	%Inh [11]	%Inh [12]	%Inh [13]	%Inh [14]	%Inh [15]	%Inh [16]	%Inh [17]	%Inh [18]	%Inh [19]	%Inh [20]
O=C(NCCNc1ccnc(Nc2ccc(F)cc2)n1)c1cc2ccccc2s1 [GSK1379874]	0%	0%	5%	0%	0%	0%	0%	0%	4%	49%	29%	0%	10%	0%	23%	0%	24%	0%	0%	18%
O=c1cc(N2CCOCC2)nc2n(Cc3cccc(C(F)(F)F)c3)ccn12 [GSK2297543]	4%	8%	0%	1%	0%	27%	0%	8%	0%	22%	3%	3%	5%	0%	26%	7%	19%	10%	12%	0%
Cc1cn2c(=O)cc(N3CCOCC3)nc2n1Cc1cccc(Cl)c1Cl [GSK2334006]	31%	28%	0%	10%	18%	0%	0%	0%	24%	0%	13%	0%	22%	21%	56%	29%	4%	0%	14%	6%
COc1cc(Nc2nccc(N3CCC(NC(=O)c4cccc(NC(C)=O)c4)C3)n2)cc(OC)c1OC (centres unmarked) [GSK1379754]	0%	24%	0%	0%	0%	15%	0%	0%	27%	20%	14%	0%	0%	29%	82%	5%	61%	0%	0%	28%
CC(C)Oc1ccc2c(-c3ccnc(Nc4ccc(N5CCN(C)CC5)cc4)n3)cnn2n1 [GW696155]	26%	0%	86%	97.6%	100%	0%	4%	92.2%	0%	95%	42%	23%	0%	56%	99.9%	90%	95.4%	40%	15%	27%
CN1c2ccc(CNc3ccc(F)cc3)cc2-c2c(cnn2C)S1(=O)=O	0%	12%	17%	0%	0%	0%	0%	0%	0%	11%	0%	20%	0%	0%	18%	0%	14%	0%	2%	5%
N#Cc1c(N2CCOCC2)sc(-c2ccn[nH]2)c1-c1ccc(Cl)cc1	1%	11%	0%	0%	16%	0%	8%	0%	12%	56%	0%	0%	11%	0%	0%	0%	0%	6%	0%	35%
O=C(c1ccc(-c2cc(-c3c[nH]nc3-c3ccccn3)ccn2)cc1)N1CCOCC1 [GW812171]	15%	0%	0%	17%	0%	10%	0%	20%	0%	0%	0%	0%	9%	0%	8%	0%	7%	0%	1%	2%
O=C(NOCC1CC1)c1ccc(F)c(F)c1Nc1ccc(I)cc1Cl	0%	0%	8%	0%	0%	0%	0%	0%	0%	0%	0%	0%	0%	17%	7%	0%	0%	0%	0%	100%
O=c1cc(N2CCOCC2)nc2n(Cc3cccc(F)c3)ccn12 [GSK2297430]	0%	11%	6%	0%	0%	10%	0%	0%	2%	0%	22%	0%	0%	31%	35%	11%	35%	0%	0%	0%
NCC(NC(=O)c1cc(-c2cn[nH]c2)c(-c2ccnc3[nH]ccc23)s1)c1ccccc1.O=C(O)C(F)(F)F.O=C(O)C(F)(F)F (centres unmarked) [GSK1325775]	25%	90.3%	0%	45%	55%	84%	93.6%	27%	97.8%	72%	0%	9%	0%	18%	99.4%	34%	100%	19%	0%	31%
COc1ccc(COc2cc(-n3cnc4ccccc43)sc2C(N)=O)cc1 [GSK1024304]	0%	32%	0%	24%	3%	0%	0%	0%	10%	11%	0%	0%	4%	26%	0%	80%	0%	4%	0%	0%
Fc1ccc(-c2ncn(CCCN3CCOCC3)c2-c2cccnc2)cc1 [SB-211743]	23%	0%	0%	6%	0%	35%	0%	0%	0%	0%	0%	0%	9%	3%	17%	53%	0%	0%	0%	4%
[2H]C([2H])(c1cccc(C(F)(F)F)c1C)n1ccn2c(=O)nc(N3CCOCC3)cc12 [GSK2336394]	22%	9%	17%	4%	27%	0%	0%	0%	14%	18%	4%	0%	10%	14%	23%	6%	0%	0%	7%	5%
COC(=O)Nc1nc2cc(Oc3ccc(NC(=O)Nc4cc(F)ccc4F)cc3)ccc2[nH]1.Cl [GW701424]	0%	0%	0%	0%	6%	0%	0%	0%	0%	62%	0%	0%	89%	95.1%	0%	0%	0%	0%	38%	8%
NS(=O)(=O)c1cccc(-c2ccc3ncc(N4CCOCC4)nc3c2)c1 [GSK1535721]	21%	2%	0%	20%	0%	0%	14%	10%	0%	2%	10%	0%	5%	0%	22%	41%	0%	19%	13%	1%
Cc1cccc(Cn2ccn3c(=O)cc(N4CCOCC4)nc23)c1 [GSK2297542]	14%	28%	13%	7%	24%	0%	9%	0%	23%	1%	12%	11%	7%	13%	26%	29%	10%	26%	11%	7%
CNc1ncnc2[nH]ncc12 [SKF-18355]	0%	0%	0%	0%	0%	0%	0%	0%	0%	0%	0%	5%	23%	0%	0%	0%	0%	0%	0%	22%
CCc1ccnc(/C=C/c2n[nH]c3cc(Sc4ccccc4C(=O)NC)ccc23)c1	1%	0%	0%	15%	0%	0%	0%	0%	29%	0%	0%	0%	0%	83%	0%	0%	0%	0%	43%	0%
